Data from PubChem BioAssay (NCI).
The panel holds about 83,000 compounds, 20% with a hit somewhere; the sample as a whole holds those more often.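 Growth was measured after 48 h exposure to one concentration of compound in 96-well plates. Values under 10 count as active.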 Calls of active or inactive are those of the source.

System: BT-549 breast
Assay: NCI-60 one-dose screen, 48 h (100 = growth as untreated, 0 = no growth, -100 = all killed)
Conditions: 10 µM
Protocol: Growth inhibition of the BT-549 human tumor cell line is measured as a screen for anti-cancer activity. Cells are grown in 96 well plates and exposed to the test compound for 48 hours. Compounds are tested at a single concentration, which is 10^-5 M for most compounds. The reported endpoint is percent growth (GI% or GIPRCNT), where numbers from 0 - 100% represent growth inhibition, and numbers from -100% - 0 represent cell death. For example, a value of 40 represents 60% growth inhibition. A value of 0 means no net growth occurred over the course of the experiment. A value of -40 indicates 40% of cells at the beginning of the experiment died by the end of the experiment. A value of -100 means all cells are dead at the end of the experiment.
NCI-60 Human Tumor Cell Lines Screen was performed using the standard one-dose NCI protocol, which is described in more detail at https://dtp.cancer.gov/discovery_development/nci-60/default.htm.
Compounds with GIPRCNT values below 10 were considered active. Activity score was based on GIPRCNT using the following formula: […]
Score is 0 for GIPRCNT values of 100 or above, 50 for GIPRCNT values of 0, and 100 for GIPRCNT values of -100.

Compound	growth
Cc1ccc(C(=O)NC2c3ccccc3Oc3ccccc32)cc1	62.6% (inactive)
Cc1cc(=O)n(-c2ccc(F)cc2)[nH]1	105% (inactive)
COCCOC(=O)c1ccc(C(C)C)cc1	98.5% (inactive)
O=C(Nc1cccc(NC(=O)Nc2cc(C(F)(F)F)ccc2Cl)c1)Nc1cc(C(F)(F)F)ccc1Cl	17.8% (inactive)
O=[N+]([O-])c1ccccc1N=Nc1ccc(O)cc1O	101% (inactive)
c1ncc2[nH]cnc2n1	106% (inactive)
O=[N+]([O-])c1ccc(Sc2ccncn2)c([N+](=O)[O-])c1	74.9% (inactive)
CCOC(=O)C(C#N)Cc1ccccc1 (stereo not given)	117% (inactive)
COC(=O)c1ccccc1N(C)C	103% (inactive)
Cc1cc(Cc2cc(C)c(N)cc2N)c(N)cc1N	98.3% (inactive)
CCCCOC(=O)c1ccc(C(C)C)cc1	92.1% (inactive)
CC(C)=NNC(N)=S	88.3% (inactive)
Cc1ccc(C(=O)N/N=C/c2ccc3c(c2)OCO3)cc1	107% (inactive)
CCCCCCCCCCC(C)Br (stereo not given)	105% (inactive)
CCCCNC1(C#N)CCN(Cc2ccccc2)CC1	107% (inactive)
Cc1ccc(C)n1-c1ccsc1C(=O)NNC(=O)CCl	70.1% (inactive)
COc1cc(C(=O)N/N=C/c2cccc([N+](=O)[O-])c2)cc(OC)c1OC	58% (inactive)
c1ccc2c(c1)Sc1ccccc1S2	97.5% (inactive)
O=S(=O)(O)CC(O)CN1CCN(CCO)CC1 (stereo not given)	99.3% (inactive)
Cc1cc(C)cc(NCCC#N)c1	123% (inactive)

Compound	growth
COc1ccc(C2(O)CCCCC2)cc1	112% (inactive)
C=C1CC/C=C(\C)C(=O)C[C@@H]2[C@@H]1CC2(C)C	105% (inactive)
CSc1[nH]c(=O)ncc1F	94.1% (inactive)
Cc1cc(OCCO)cc(C)c1Cl	116% (inactive)
C#Cc1cccc(NC(=O)c2ccc(Cl)cc2Cl)c1	111% (inactive)
C=CC[N+](C)(C)C	114% (inactive)
NCCCN	106% (inactive)
COc1ccc(-c2cc(-c3cc(-c4ccc(OC)cc4)nc(N)n3)nc(N)n2)cc1	95.2% (inactive)
Cc1ccc(N)cc1[N+](=O)[O-]	97.9% (inactive)
Cc1ccc(Cl)cc1NC(=O)N(C)CCO	116% (inactive)
OC1OC(COC(c2ccccc2)(c2ccccc2)c2ccccc2)C(O)C(O)C1O (stereo not given)	99.6% (inactive)
COC(=O)/C=C/C(=O)NC(N)=O	99.4% (inactive)
Nc1ncnc2[nH]ncc12	-32.8% (active)
Cc1nc2ccccc2c2nnc(SCC(=O)N(Cc3ccccc3)c3ccccc3)n12	87.2% (inactive)
CC(=O)c1ccc2c(ccc3ccccc32)c1	98.1% (inactive)
COC(=O)C(C)Oc1ccc(OC#N)cc1 (stereo not given)	120% (inactive)
O=c1[nH][nH]c(=O)c2cc([N+](=O)[O-])ccc12	106% (inactive)
COc1cc(C(N)=O)cc(OC)c1OC	108% (inactive)
N#C/C(=C\c1cc(O)c(O)c(O)c1)C(N)=O	96.5% (inactive)
COC(=O)c1ccc(C(C)C)cc1	85.6% (inactive)
